Results filed as inconclusive are left out. The source made the active and inactive calls. The call rests on the fitted dose curve; in most records, active means well fitted curve in the direction sought with a large enough effect; inconclusive means small, poorly fitted or top-dose-only effect, or another doubt; inactive means no such curve, though single readings can be large; an effect the other way counts as inactive or inconclusive.
How the values were obtained:
[1] = system: Zika virus NS2B-NS3 protease (linked construct); experiment: Primary screen NINDS Rhodamine qHTS for Zika virus inhibitors (AID 1347160); details: purified NS2B-NS3 protease, Rhodamine110 substrate fluorescence; series mostly up to 57.1 µM; further: nearly all actives have a fitted effect of over 55% in size; further: potency means the concentration at half of the fitted maximal effect
Outline: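 Each compound, titrated, sat 15 min with 25 nM linked protease before 1.5 microM Rhodamine110 substrate went in. Fluorescence gain over the next 15 min, in pH 8.0 Tris with Tween 20, gave Hill-fitted curves.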

[2] = OV-KATE Cancer Cell Toxicity qHTS against the NCATS CANVASS Library (AID 1347345); details: OV-KATE cells viability, CellTiter-Glo luminescence, 72 h; series mostly up to 38.3 µM; further: potency means the concentration at half of the fitted maximal effect
Outline: (§1)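 Per well, 1000 cells; exposure 72 h with compound at 11 final concentrations; readout CellTiter-Glo luminescence.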

[3] = HPAF-II Cancer Cell Toxicity qHTS against the NCATS CANVASS Library (AID 1347346); details: HPAF-II viability, CellTiter-Glo ATP luminescence, 72 h; series mostly up to 38.3 µM; further: nearly all actives have a fitted effect of over 55% in size; further: potency means the concentration at half of the fitted maximal effect
Outline: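 First, HPAF-II cells are plated (1000 cells/well) and held 4 h at 37 degrees C. Next, compounds are pin-transferred as an 11-point series. After 72 h, CellTiter-Glo is added and luminescence measured.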

[4] = U-118MG Cancer Cell Toxicity qHTS against the NCATS CANVASS Library (AID 1347351); details: U-118MG viability, CellTiter-Glo luminescence, 72 h; series mostly up to 38.3 µM; further: potency means the concentration at half of the fitted maximal effect
Outline: as §1

[5] = HPAF-II 24hr Apoptosis Induction qHTS against the NCATS CANVASS Library (AID 1347356); details: HPAF-II caspase-3/7 Caspase-Glo luminescence; series mostly up to 46.1 µM
Outline: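 Cells seeded at 500 per well, then compounds pin-transferred in an 11-point concentration series. After 24 hours at 37 degrees C, Caspase-Glo 3/7 was added and luminescence measured following 15 min at room temperature.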

[6] = HEK293 18hr Apoptosis Induction qHTS against the NCATS CANVASS Library (AID 1347357); details: HEK293 caspase-3/7 Caspase-Glo luminescence; series mostly up to 46.1 µM
Outline: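 Luminescent caspase-3/7 signal is measured in HEK293 cells exposed for 18 hours to an 11-point concentration series; doxorubicin serves as the plate control.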

[7] = HPAF-II 12hr Apoptosis Induction qHTS against the NCATS CANVASS Library (AID 1347358); details: HPAF-II caspase-3/7 Caspase-Glo luminescence; series mostly up to 46.1 µM
Outline: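 Cells plated at 500 per well are dosed with compound and incubated 12 hours at 37 degrees C. Caspase-Glo 3/7 reagent is added and, after 15 min at room temperature, luminescence proportional to caspase activity is measured.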

[8] = HEK293 24hr Apoptosis Induction qHTS against the NCATS CANVASS Library (AID 1347359); details: HEK293 caspase-3/7 activation, Caspase-Glo luminescence; series mostly up to 46.1 µM
Outline: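 Caspase-3/7 activation measured as luminescence from the DEVD-based Caspase-Glo reagent, 15 min at room temperature, following 24-hour compound treatment of HEK293 cells.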

[9] = HEK293 12hr Apoptosis Induction qHTS against the NCATS CANVASS Library (AID 1347361); details: HEK293 caspase-3/7 Caspase-Glo luminescence; series mostly up to 46.1 µM; further: potency means the concentration at half of the fitted maximal effect
Outline: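 Apoptosis in HEK293 was scored as caspase-3/7 luminescence following 12 h treatment with a compound concentration series in qHTS format.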

[10] = target: Luciferin 4-monooxygenase (Photinus pyralis) (UniProt P08659); experiment: Firefly luciferase counterscreen qHTS: Assay Interference Panel against the NCATS CANVASS Library (AID 1347363); details: purified firefly luciferase, luminescence inhibition, 5 min; series mostly up to 57.5 µM; further: potency means the concentration at half of the fitted maximal effect
Sequence of Luciferin 4-monooxygenase (Photinus pyralis) (P08659 whole entry, looked up): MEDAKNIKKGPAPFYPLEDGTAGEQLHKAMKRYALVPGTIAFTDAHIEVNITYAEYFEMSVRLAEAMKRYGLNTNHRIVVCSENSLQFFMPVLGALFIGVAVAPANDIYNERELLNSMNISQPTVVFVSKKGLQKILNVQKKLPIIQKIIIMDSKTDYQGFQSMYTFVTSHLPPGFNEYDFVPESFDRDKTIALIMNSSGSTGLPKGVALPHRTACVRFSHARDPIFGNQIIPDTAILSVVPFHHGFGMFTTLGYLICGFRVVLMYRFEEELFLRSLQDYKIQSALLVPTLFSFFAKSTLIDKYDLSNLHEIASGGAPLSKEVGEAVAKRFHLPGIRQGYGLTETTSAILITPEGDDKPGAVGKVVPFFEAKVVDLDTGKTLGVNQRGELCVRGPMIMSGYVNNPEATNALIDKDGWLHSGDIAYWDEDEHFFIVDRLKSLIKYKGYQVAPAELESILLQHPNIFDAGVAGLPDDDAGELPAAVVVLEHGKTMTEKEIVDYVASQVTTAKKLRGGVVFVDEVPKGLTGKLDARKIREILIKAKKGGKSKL
Outline: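 Luminescence inhibition readout: compounds (11-point qHTS) sat 15 min at room temperature with substrate mix (0.013 mM luciferin and ATP), then firefly luciferase was added and signal read 5 min later.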

[11] = KB-3-1 Cancer Cell Toxicity qHTS against the NCATS CANVASS Library (AID 1347366); details: KB-3-1 viability, CellTiter-Glo luminescence, 72 h; series mostly up to 46.1 µM; further: nearly all actives have a fitted effect of over 75% in size; further: potency means the concentration at half of the fitted maximal effect
Outline: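 Seed KB-3-1 cells at 500/well in DMEM with 10% FBS, add compounds, incubate 72 hr at 37C and 5% CO2, then add CellTiter-Glo and read luminescence after 10 minutes.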

[12] = qHTS for ATAD5 Agonist screened against the NCATS CANVASS Library (AID 1347367); details: HEK293T ATAD5-luciferase reporter, luminescence, 16 h; series mostly up to 46.1 µM;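 further: luciferase reporter driven by ATAD5 which rises upon DNA damage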
Outline: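 Step one plated reporter cells and let them acclimate 5hr. Step two pinned compounds with MMS as positive and 0.46% DMSO as negative control. After 16hr incubation, fluorescence viability then luminescence were read.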

[13] = MCF7 Cancer Cell Toxicity qHTS against the NCATS CANVASS Library (AID 1347369); details: MCF7 viability, ATP luminescence (CellTiter-Glo), 72 h; series mostly up to 46 µM; further: potency means the concentration at half of the fitted maximal effect
Outline: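 Cytotoxicity is measured by ATP content: MCF7 cells at 500 per well receive an 11-point compound series and, after 72 hr at 37C, are lysed with CellTiterGlo for luminescence.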

[14] = qHTS for ATAD5 Antagonist screened against the NCATS CANVASS Library (AID 1347370); details: HEK293T-ATAD5-luc, 5-FUrd stimulated, luminescence, 16 h; series mostly up to 46.1 µM; further: nearly all actives have a fitted effect of over 65% in size; further: potency means the concentration at half of the fitted maximal effect
Outline: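 Compounds (11-point) co-dosed with 10 µM 5-FUrd for 16 h at 37 °C onto HEK293T-ATAD5 luciferase reporter cells. Viability measured by CellTiter-Fluor fluorescence, then ATAD5 reporter signal by luminescence.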

[15] = J3T Cancer Cell Toxicity qHTS against the NCATS CANVASS Library (AID 1347371); details: J3T dog glioma viability, ATP luminescence, 72 h; series mostly up to 46.1 µM; further: potency means the concentration at half of the fitted maximal effect
Outline: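 Luminescence from CellTiterGlo, reporting cellular ATP, serves as the viability measure after 72 hr compound treatment of J3T canine glioma cells seeded at 500 cells/well.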

[16] = target: Nuclear receptor subfamily 1 group I member 3 (Homo sapiens) (UniProt Q14994); experiment: qHTS for Constitutive Androstane Receptor (CAR) Antagonist screened against the NCATS CANVASS Library (AID 1347372); details: HepG2-hCAR-CYP2B6 luciferase, CITCO-stimulated antagonist mode; series mostly up to 46.1 µM; further: potency means the concentration at half of the fitted maximal effect
Sequence of Nuclear receptor subfamily 1 group I member 3 (Homo sapiens) (Q14994 whole entry, looked up): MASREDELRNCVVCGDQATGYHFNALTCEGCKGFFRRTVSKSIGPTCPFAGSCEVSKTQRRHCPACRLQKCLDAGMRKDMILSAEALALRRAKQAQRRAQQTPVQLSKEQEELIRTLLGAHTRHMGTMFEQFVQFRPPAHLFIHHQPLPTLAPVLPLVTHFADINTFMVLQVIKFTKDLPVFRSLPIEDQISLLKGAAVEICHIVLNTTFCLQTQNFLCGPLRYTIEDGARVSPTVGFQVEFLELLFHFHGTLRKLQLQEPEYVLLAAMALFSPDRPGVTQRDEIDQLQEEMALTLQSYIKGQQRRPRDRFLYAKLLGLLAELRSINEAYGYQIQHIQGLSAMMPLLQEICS
Outline: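 Antagonist mode: compound added alongside 50 nM CITCO to HepG2-hCAR-CYP2B6 reporter cells, 24hr at 37C. Viability by CellTiter-Fluor fluorescence, then CAR-driven luciferase by ONE-Glo luminescence.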

[17] = target: Nuclear receptor subfamily 1 group I member 3 (Homo sapiens) (UniProt Q14994); experiment: qHTS for Constitutive Androstane Receptor (CAR) Agonist screened against the NCATS CANVASS Library (AID 1347373); details: HepG2-hCAR-CYP2B6 luciferase reporter, ONE-Glo luminescence; series mostly up to 46.1 µM;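 further: every well also contained 1.5 µM PK11195 alongside the test compound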
Outline: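 Cells were plated and allowed to attach for 4hr, then dosed with compound in an 11-point series alongside 1.5uM PK11195. After 24hr at 37C, viability was measured fluorometrically and CAR-driven CYP2B6 reporter luminescence was recorded.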

[18] = 10-beta competent E. coli microbial cell viability qHTS against the NCATS CANVASS Library (AID 1347376); details: E. coli 10-beta viability, BacTiter-Glo ATP luminescence, overnight; series mostly up to 46.1 µM
Outline: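 Bacterial suspension diluted to 0.2 OD was dosed with compounds, 11-point series, then held overnight at 37C. BacTiter-Glo reagent was added, and after 20 min at room temperature ATP-dependent luminescence was measured.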

[19] = Inflammasome Signaling qHTS Counterscreen: IL-1-beta AlphaLISA counterscreen against the NCATS CANVASS Library (AID 1347381); details: Purified IL-1beta AlphaLISA signal interference counterscreen; series mostly up to 57.5 µM;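 further: cell-free check with purified IL-1β in medium and no THP-1 cells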
Outline: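 Purified IL-1-beta (4 pg/well) + compound, 11-pt conc. series; acceptor beads 6 ug/mL + biotin-Ab 0.6 nM final, 1 h RT; SA-donor 24 ug/ml final, 30 min dark RT; read ex 680/em 615.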

[20] = Viability qHTS for inhibitors of the SERCaMP assay screened against the NCATS CANVASS Library (AID 1347400); details: SH-SY5Y SERCaMP cells viability, CellTiter-Glo, 48 h; series mostly up to 92.2 µM; further: nearly all actives have a fitted effect of over 70% in size; further: potency means the concentration at half of the fitted maximal effect
Outline: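 Seed SH-SY5Y-GLuc SERCaMP MJH297 cells at 1000 per well, incubate 4 h, add compounds across an 11-point range, incubate 48 h at 37C, then add CellTiter-Glo and read luminescence.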

Measured: Potency

C=C1C(=O)C[C@H]2C[C@@H]1[C@]2(C)CCC=C(C)C
active: [1] 17.5 µM
inactive: all other assays above

C=C(C)CC[C@H](Cc1c(O)cc(O)c2c1O[C@H](c1ccc(O)cc1O)CC2=O)C(=C)C
active: [1] 19.6 µM
inactive: all other assays above

O=Cc1ccc2n1C[C@@]1(C[C@H](O)[C@H](O)CO1)OC2
inactive: all assays above

CCC[C@@H](C)/C=C(\C)[C@H](O)[C@H](C)/C=C/CC[C@@H](O)[C@H](C)[C@H](O)[C@H](C)[C@H](O)[C@H](C)[C@H]1O[C@H]([C@H](C)C(=O)O)CC[C@@H]1C
active: [1] 6.21 µM | [2] 3.75 µM | [3] 4.73 µM | [4] 16.8 µM | [11] 11.8 µM | [13] 16.5 µM | [20] 27 µM
not listed: [14] | [16]
inactive: all other assays above

CN1CC[C@]2(c3cccc4c3N[C@@H]3N(C)CC[C@]43[C@@]34CCN(C)[C@@H]3Nc3ccccc34)c3ccccc3N[C@H]12
active: [2] 14.9 µM | [3] 18.8 µM | [4] 7.49 µM | [11] 16.6 µM | [13] 9.31 µM | [15] 7.43 µM | [16] 26.3 µM | [20] 15.2 µM
not listed: [6]
inactive: all other assays above

CC1=CC2=C[C@H](C)C[C@@]23OC(=C(C)C3=O)CC(C)(C)/C=C/C1=O
active: [1] 55.3 µM | [2] 0.838 µM | [3] 0.668 µM | [4] 0.749 µM | [9] 0.935 µM | [11] 2.64 µM | [13] 1.65 µM | [14] 0.933 µM | [15] 0.935 µM | [20] 1.52 µM
inactive: [5] | [7] | [10] | [12] | [16] | [17] | [18] | [19]

CCCCCC[C@H](CCCCC[C@@H](O)C(N)=O)OC(=O)[C@@H]1CC=CN1C(=O)c1ccccc1O
active: [1] 62.1 µM
inactive: all other assays above

COc1ccc(/C=C2\COc3cc(O)ccc3C2=O)cc1
active: [1] 22 µM | [10] 0.485 µM
not listed: [4] | [17] | [20]
inactive: all other assays above

CC1(C)CC[C@]2(C(=O)O)CC[C@]3(C)C(=CC[C@@H]4[C@@]5(C)C[C@@H](O)[C@H](O)C(C)(C)[C@@H]5CC[C@]43C)[C@@H]2C1
active: [1] 19.6 µM
not listed: [4]
inactive: all other assays above

C/C=C1/CC[C@@H]2c3[nH]c4ccccc4c3CCN2C1
inactive: all assays above

C=C1C[C@@]23C=CC(=O)[C@@](C)(CCCC(C)C(=O)O)[C@@H]2C[C@@H]1CC3 (some centres undefined)
active: [1] 44 µM
inactive: all other assays above

CCCCCCC[C@@H](C/C=C/CCC(=O)NCCc1c[nH]c2ccccc12)OC
active: [1] 49.3 µM
not listed: [14] | [18]
inactive: all other assays above

— PubChem BioAssay (NCATS)
